# From PubChem BioAssay AID488841 (Sanford-Burnham Center for Chemical Genomics, 2010)
# The campaign covered roughly 1,400 compounds. About 380 (27%) were called active. Some of the results follow. A number with no mark means an inactive call.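 The calls were made as follows: active = mean inhibition above 50% across duplicate retests at 10 µM; inactive = the rest.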
# Assay: inhibition of NALP1/ASC/caspase-1 reporter signal in yeast, confirmation, NALP1 inhibitor project, S. cerevisiae, luminescence, single concentration (AID 488841);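 also: plate controls were DMSO in galactose medium for no effect and cells in plain SD medium for full effect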
# Conditions: S. cerevisiae NALP1/ASC/Caspase-1 reporter, beta-gal luminescence; at 10 µM; active compounds read high
row,SMILES,inhibition
1,CCOCCN1CCN(c2nnc3n2-c2ccc(Cl)cc2C(c2ccccc2Cl)=NC3)CC1,32.9%
2,CC(C)CCn1c(=O)c(C(=O)NCc2ccco2)c(O)c2ccccc21,35%
3,COCCNCCOc1ccc(C(C)(C)c2ccccc2)cc1,50.5% (active)
4,Fc1ccc(C(OCCN2CCCC2)c2ccc(Br)cc2)cc1 (centres undefined),49.5%
5,CSc1ncc(Cl)c(C(=O)O)n1 (tested in a mixture with another compound),21.1%
6,Cc1ccc(Cn2cc(C=O)c(-c3ccc(C)cc3)n2)cc1,59.5% (active)
7,Cc1cccc(N2C(=O)NC(=O)/C(=C/c3ccc([N+](=O)[O-])o3)C2=O)c1,31.1%
8,O=C1/C(=C/c2cc3c(cc2Cl)OCO3)N2CCC1CC2,47.5%
9,Nc1c2c(nc3sc4c(c13)CCCC4)CCCCC2,40.5%
10,Nc1c2c(nc3sc4c(c13)CCCCC4)CCCC2,84.5% (active)
11,Nc1ccc(C2(c3ccc(N)cc3)CN3CCC2CC3)cc1,25.7%
12,CN1C2CCC1/C(=C/c1ccccn1)C(=O)/C2=C\c1ccccn1,98% (active)
13,Cc1ccc(-c2nc(N3CCOCC3)s[n+]2-c2ccccc2)cc1,40.2%
14,CCOc1cc(CNCCc2c[nH]c3ccccc23)cc(Cl)c1OCC,48%
15,O=C(c1cc2c(s1)-c1ccccc1OC2)N1CCC2(CC1)OCCO2,35.5%
16,CC(Cc1ccccc1Sc1ccccc1)N(C)C (centres undefined),34.8%
17,CN[C@H]1C[C@H]2O[C@@](C)([C@H]1OC)n1c3ccccc3c3c4c(c5c6ccccc6n2c5c31)C(=O)NC4,99.7% (active)
18,O=C(c1ccccc1)C(CN1CCCC1)c1ccccc1 (centres undefined),27.6%
19,O=C1/C(=C/c2cccc([N+](=O)[O-])c2)N2CCC1CC2,46.3%
20,N#CCCn1cc(C(=O)NCc2ccccc2)c(-c2ccccc2)n1,37.1%

row,SMILES,inhibition
1,CCCCN(Cc1ccccc1)C1CCN(CCc2ccccc2)CC1,55.1% (active)
2,Cc1ccc(C)c(NC(=S)NCCc2cnc[nH]2)c1,23.7%
3,CNC(=O)Oc1ccc2ncccc2c1,35.5%
4,Cc1cc2ccccn2c1C(C[N+](=O)[O-])c1c(F)cccc1Cl (centres undefined),71% (active)
5,Cc1ccc(/C=C2\C(=O)NC(=O)N(CC3CCCO3)C2=O)s1 (centres undefined),36.6%
6,CC(C)NS(=O)(=O)c1ccc(OCC(=O)N2CCN(C)CC2)cc1,4.2%
7,CN1CCN(c2ccc(N)c(N3CCN(C)CC3)c2)CC1,33.6%
8,CC1CCCC(C)N1/N=C/c1c[nH]c2ccc(Br)cc12 (centres undefined),19.6%
9,CCCCCn1c(=O)c(C(=O)Nc2nc3ccccc3[nH]2)c(O)c2ccccc21,23.1%
10,Clc1ccc2nc3c(c(-c4ccccc4)c2c1)CNCC3,46%
11,C[C@H]1C[C@@H](C)C(=O)[C@@H]([C@H](O)CC2CC(=O)NC(=O)C2)C1,99.8% (active)
12,CC(Cc1ccccc1)NC(=O)/C=C/c1ccc(Cl)cc1 (centres undefined),50% (active)
13,CN1/C(=C\C=C\C2=[N+](C)c3ccc4ccccc4c3C2(C)C)C(C)(C)c2ccccc21,100% (active)
14,COc1cc(/C=C(/C)[N+](=O)[O-])ccc1OCc1ccccc1Cl,73.4% (active)
15,Cc1ccc(S(=O)(=O)NC(CC(=O)N2CCC3(CC2)OCCO3)c2ccco2)cc1 (centres undefined),37.2%
16,CC1(C)C[C@H]2C=C(C=O)[C@]3(C=O)C[C@]3(C)[C@H]2C1,32.4%
17,Nc1cc(Cl)c2nonc2c1[N+](=O)[O-],62.5% (active)
18,c1ccc2sc(NC3=NCCN3)nc2c1,99.8% (active)
19,COc1cc2c(cc1OC)CN(c1ccc([N+](=O)[O-])c(C(F)(F)F)c1)CC2,45.4%
